From PubChem BioAssay (NCATS) come the findings set out here.

Molecules are shown by their SMILES. Values without a mark were called inactive. Records with an inconclusive call do not appear. Active and inactive are the calls of the source. Unless noted, the call rests on the fitted dose curve; in most records, active means well fitted curve in the direction sought with a large enough effect; inconclusive means small, poorly fitted or top-dose-only effect, or another doubt; inactive means no such curve, though single readings can be large; an effect the other way counts as inactive or inconclusive. Some results are limits rather than exact numbers.

Assay [1] is described as follows: Cell Viability - BJ (AID 421; calls by dose curve;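 further: potency means the concentration at half of the fitted maximal effect; cells exposed to compound for 40 hours at 37 °C before readout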). The note with it: BJ fibroblast viability, qHTS. In outline: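 Cytotoxicity as drop in intracellular ATP (CellTiter-Glo, 20 min RT) after 40 hr compound exposure of BJ fibroblasts at 37 °C. Titrations scaled between DMSO and 100 uM tamoxifen, Hill-fitted for AC50.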
A short description of assay [2]: Cell Viability - HepG2 (AID 433; calls by dose curve;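 further: potency means the concentration at half of the fitted maximal effect; potency for ATP loss meaning cytotoxicity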). The note with it: qHTS. The procedure, abridged: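 In this qHTS format, a 40 h, 37 °C compound incubation of HepG2 cells in complete medium precedes a 20 min CellTiter-Glo step at room temperature. Tamoxifen and doxorubicin serve as positive controls; Hill-equation fits yield AC50.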
A short description of assay [3]: Cell Viability - Renal Proximal Tubule (AID 545). Further: nearly all actives have a fitted effect of over 40% in size. The note with it: renal proximal tubule cells viability, primary cells of rat origin; activity change, negative = cytotoxicity: at 91.7 µM (top of the series). The procedure, abridged:
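In this qHTS format, normal rat kidney-derived proximal tubule cells in complete culture medium receive compound titrations, then sit 40 hours at 37 °C before luciferase-based ATP quantitation; potency is reported as AC50 from concentration-response curves.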

The nature of assay [4]: Cellular Toxicity (caspase-3) Jurkat (AID 655).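 Further: cells exposed to compound for 16 h at 37 °C before reading.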 The note with it: Jurkat caspase-3 activation, luminescence; caspase-3 activation: at 92.2 µM (top of the series), DMSO = 0%, tamoxifen = 100%. The procedure, abridged: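 qHTS in human Jurkat T-cell leukemia line: 16 hr compound treatment at 37 °C, caspase-3/7 activity measured by Caspase-Glo luminescence. AC50 derived from Hill equation.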

Assay [5] is described as follows: MultiTox-Fluor Cytotoxicity Assay - LYMP1-001 - Dead Cells (AID 946). The conditions noted are these: LYMP1-001 lymphoblastoid cells, dead-cell protease fluorescence; series mostly up to 92.2 µM. The procedure, abridged: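 Cytotoxicity as increased dead-cell protease fluorescence (bis-AAF-R110, 485/520 nm), read 60 min after MultiTox-Fluor reagent. Human lymphoblastoid line exposed 16 h; Hill-fitted AC50, with DMSO as 0% and 15 uM tetraoctylammonium bromide as 100%.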

Assay [6] can be described thus: Cell Viability - LYMP1-002 - Assay at 16 hr (AID 948).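 Further: 0% = DMSO alone and full effect = 92 µM tetraoctylammonium bromide.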 The conditions noted are these: LYMP1-002 lymphoblastoid cell viability; series mostly up to 92.2 µM. In outline:
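In this qHTS, lymphoblastoid LYMP1-002 cells (human) receive compounds for 16 hr at 37 C. Viability is taken from CellTiter-Glo ATP luminescence, and AC50 derives from standard Hill fits.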

Assay [7] can be described thus: MultiTox-Fluor Cytotoxicity Assay - LYMP1-002 - Live Cells (AID 955).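 Further: cells exposed to compound for 16 hours; on the % scale 0 is the no-effect control and ±100 the full control effect.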 The conditions noted are these: LYMP1-002 lymphoblastoid live-cell protease fluorescence viability; series mostly up to 46.1 µM. The procedure, abridged: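 Cytotoxicity in the human lymphoblastoid line LYMP1-002 is measured as loss of live-cell protease activity after 16 h treatment in complete culture medium. AC50 is derived from Hill-equation fits of qHTS concentration-response data.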

Assay [8] in a line: MultiTox-Fluor Cytotoxicity Assay - LYMP1-003 - Dead Cells (AID 961). Further: nearly all actives have a fitted effect of over 70% in size. Further: potency means the concentration at half of the fitted maximal effect. The note with it: LYMP1-003 lymphoblastoid cells, dead-cell protease fluorescence; series mostly up to 92.2 µM. In outline:
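Dead-cell protease release, detected as bis-AAF-R110 fluorescence at 485/520 nm, was measured in LYMP1-003 cells after 16 h compound treatment at 37 C. AC50 values came from Hill-modeled qHTS curves normalized to DMSO (0%) and 15 uM tetraoctylammonium bromide (100%).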

Assay [9] can be described thus: Cell Viability - LYMP2-004 (AID 966). Further: nearly all actives have a fitted effect of over 65% in size. Further: potency means the concentration at half of the fitted maximal effect.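 On activity change, negative = cytotoxicity: plate controls were DMSO only for no effect and tetraoctylammonium bromide control for full effect.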 The conditions noted are these: LYMP2-004 lymphoblastoid cell viability, qHTS; series mostly up to 92.2 µM. In outline:
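Acute toxicity is scored as a concentration-dependent drop in intracellular ATP, quantified by luciferase luminescence, in human lymphoblastoid cells exposed to compound for 24 hr. AC50 derives from Hill-equation modelling.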
Background: qHTS replaces the single test concentration by a dilution series.

A short description of assay [10]: Cell Viability - LYMP2-011 (AID 969).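 Further: 0% = DMSO only and full inhibition = 92 µM tetraoctylammonium bromide; nearly all actives have a fitted effect of over 60% in size.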 The note with it: LYMP2-011 lymphoblastoid cells viability; series mostly up to 92.2 µM. In outline: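 Acute toxicity is scored as a concentration-dependent drop in intracellular ATP of a human lymphoblastoid line after 24 hr treatment. Values are AC50s modeled with the Hill equation.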
Assay [11] can be described thus: Cell Viability - LYMP2-017 (AID 972).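 Further: cells exposed to compound for 24 hours at 37 °C; nearly all actives have a fitted effect of over 55% in size.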 Further: potency means the concentration at half of the fitted maximal effect. On activity change, negative = cytotoxicity: on the % scale 0 is the no-effect control and ±100 the full control effect. The conditions noted are these: LYMP2-017 lymphoblastoid cell viability; series mostly up to 92.2 µM. The procedure, abridged: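 Steps: plate 2500 lymphoblastoid cells per well; incubate 5 hr at 37 C; add compound across a concentration series and incubate 24 hr at 37 C; add CellTiter-Glo and read luminescence after 30 min at room temperature; fit Hill curves for AC50.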

Assay [12] is described as follows: Cell Viability - LYMP2-014 (AID 983).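 Further: cells exposed to compound for 24 h at 37 °C; nearly all actives have a fitted effect of over 50% in size.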 Further: potency means the concentration at half of the fitted maximal effect.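 On activity change, negative = cytotoxicity: plate controls were DMSO only for no effect and 92 µM tetraoctylammonium bromide for full effect.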 The conditions noted are these: LYMP2-014 lymphoblastoid cells, viability qHTS; series mostly up to 92.2 µM. The procedure, abridged: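 Decrease in intracellular ATP after 24 hr treatment at 37 C, measured by luciferase luminescence, indicated cytotoxicity. Concentration-response data were fitted with the standard Hill equation to give AC50.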

Assay [13] can be described thus: Cell Viability - LYMP2-016 (AID 984).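 Further: cells exposed to compound for 24 hours at 37 °C; nearly all actives have a fitted effect of over 55% in size.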 Further: potency means the concentration at half of the fitted maximal effect. On activity change, negative = cytotoxicity: on the % scale 0 is the no-effect control and ±100 the full control effect. The conditions noted are these: LYMP2-016 lymphoblastoid cell viability, qHTS; series mostly up to 92.2 µM. In outline:
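Concentration-dependent ATP depletion measured in LYMP2-016 lymphoblastoid cells, 24 h, 37 C; luciferase-based luminescent detection; Hill-equation AC50.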

Assay [14] in a line: Cell Viability - LYMP2-018 (AID 985).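 Further: compound exposure lasted 24 hr at 37 °C; nearly all actives have a fitted effect of over 50% in size.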 Further: potency means the concentration at half of the fitted maximal effect.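 On activity change, negative = cytotoxicity: plate controls were DMSO only for no effect and tetraoctylammonium bromide at 92 µM for full effect.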 The conditions noted are these: LYMP2-018 lymphoblastoid cells, viability (qHTS); series mostly up to 92.2 µM. The procedure, abridged: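 Acute cytotoxicity is scored as a concentration-dependent drop in intracellular ATP after 24 hr exposure of the lymphoblastoid line in complete culture medium, measured by luciferase luminescence. Potency is expressed as AC50 from Hill modelling.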

Assay [15] in a line: Cell Viability - LYMP2-022 (AID 987). Further: nearly all actives have a fitted effect of over 55% in size. Further: potency means the concentration at half of the fitted maximal effect. The conditions noted are these: LYMP2-022 lymphoblastoid cell viability; series mostly up to 92.2 µM. In outline:
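Acute toxicity in a human lymphoblastoid line is scored as decreased intracellular ATP after 24 hr compound treatment at 37 C. ATP is measured by CellTiter-Glo luminescence; curves are fitted with the Hill equation to give AC50.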

Assay [16] in a line: Cell Viability - LYMP1-002 - Assay at 24 hr (AID 993). Further: on the % scale 0 is the no-effect control and ±100 the full control effect. The conditions noted are these: LYMP1-002 lymphoblastoid cells viability; series mostly up to 92.2 µM. The procedure, abridged: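 qHTS, LYMP1-002 lymphoblastoid, 24 h cpd, 37 C, CellTiter-Glo ATP luminescence; AC50 via Hill eq.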
Assay [17] is described as follows: qHTS assay for environmental chemicals that activate the Aryl hydrocarbon Receptor (AhR) signaling pathway (AID 651777). Further: % of control where 0% means no effect; nearly all actives have a fitted effect of over 15% in size. The conditions noted are these: 1A2-DRE human hepatoma cells, luciferase, 24 h; activation: stronger effect = higher value. In outline: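 Quantitative HTS in stably transfected human liver-derived cells whose luciferase gene sits downstream of the CYP1A2 promoter and dioxin response element. After 24 hr exposure at 37 C, One-Glo luminescence was measured.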

For assay [18], the target named is Nuclear receptor subfamily 1 group I member 2 (Rattus norvegicus) (UniProt Q9R1A7). Put plainly: qHTS assay for small molecule activators of the rat pregnane X receptor (rPXR) signaling pathway (AID 651751; call rule not given here; further: 0% is about no effect). The note with it: rPXR reporter cells, luciferase (One-Glo), 24 h.
A short description of assay [19]: Cell Viability - LYMP2-007 (AID 979).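 Further: cells exposed to compound for 24 h before reading; nearly all actives have a fitted effect of over 60% in size.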 Further: potency means the concentration at half of the fitted maximal effect.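 On activity change, negative = cytotoxicity: 0% = DMSO only and the negative end = 92 µM tetraoctylammonium bromide.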 The note with it: LYMP2-007 lymphoblastoid cell viability; series mostly up to 92.2 µM. In outline:
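Acute toxicity is scored as a concentration-dependent fall in intracellular ATP in human lymphoblastoid cells treated 24 hr at 37 C, measured by luciferase luminescence; Hill-equation modelling yields AC50.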

Assay [20] is described as follows: Cell Viability - LYMP2-020 (AID 986).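 Further: cells exposed to compound for 24 h at 37 °C; nearly all actives have a fitted effect of over 55% in size.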 Further: potency means the concentration at half of the fitted maximal effect. The conditions noted are these: series mostly up to 92.2 µM. In outline: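 Acute cytotoxicity in a human lymphoblastoid line is scored as a concentration-dependent fall in cellular ATP after 24 hr at 37 C in complete medium. The positive control is tetraoctylammonium bromide, and potency is given as Hill-fit AC50.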

Sequence of Nuclear receptor subfamily 1 group I member 2 (Rattus norvegicus) (Q9R1A7 whole entry, looked up): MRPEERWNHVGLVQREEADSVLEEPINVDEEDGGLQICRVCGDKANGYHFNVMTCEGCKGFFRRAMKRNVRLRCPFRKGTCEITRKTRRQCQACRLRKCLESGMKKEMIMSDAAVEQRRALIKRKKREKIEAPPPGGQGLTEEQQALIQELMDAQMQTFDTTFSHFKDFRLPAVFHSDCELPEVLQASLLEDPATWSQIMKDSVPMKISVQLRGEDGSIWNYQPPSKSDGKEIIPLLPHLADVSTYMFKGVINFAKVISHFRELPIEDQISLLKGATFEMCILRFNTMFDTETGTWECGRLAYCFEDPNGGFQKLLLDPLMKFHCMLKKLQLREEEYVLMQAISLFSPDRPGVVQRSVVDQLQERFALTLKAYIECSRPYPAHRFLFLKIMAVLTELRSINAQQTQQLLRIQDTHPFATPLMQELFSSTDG

For the compound `Oc1cc(Cl)cc(Cl)c1Cl`, the Potency in [1] and in [2] was more than 92 µM in each case. Further, the Potency result in assay [3], in assay [4], in assay [5], in assay [6], in assay [8] and in assay [9] was “inactive” in each case. Also, the Potency result in [10], in assay [11], in assay [12], in assay [13], in assay [14] and in assay [15] was “inactive” throughout. Moreover, the Potency entry in assay [16] is “inactive”. The compound was called inactive in assay [7]. Besides, in assay [17], the activation was 2.22%. In assay [18], the max response was 0.309%.
In the case of `c1ccc(Nc2cccc3ccccc23)cc1`, the Potency in [1] and in assay [2] was more than 92 µM each time. The Potency result in assay [3], in [4], in [5], in assay [6], in assay [8] and in assay [9] was “inactive” in each case. For the same compound, the Potency entry in assay [10], in assay [11], in [19], in assay [12], in assay [13] and in assay [14] was “inactive” in each case. The Potency result in [20], in [15] and in assay [16] was “inactive” each time. In addition, the outcome in assay [7] was inactive.
For the compound `CC/C=C/C/C=C/C/C=C/CCCCCCCC(=O)OCC`, the Potency in assay [1] was more than 92 µM; in [2], more than 92 µM; in assay [8], 50.1 µM (active); in assay [9], 31.6 µM (active); in assay [11] it was 31.6 µM (active); in assay [19], 31.6 µM (active). In addition, the Potency in assay [12] was 50.1 µM (active); in assay [13], 39.8 µM (active); in assay [14] it was 31.6 µM (active); in [20] it was 39.8 µM (active); in assay [15] it was 25.1 µM (active). Further, the Potency entry in [3], in assay [4] and in [5] was “inactive” throughout. In [17], the activation is 0.56%. Further, the max response in assay [18] is 2.44%.
Turning to `C=CC(=O)CC`, the Potency in assay [1] and in assay [2] was more than 92 µM throughout. Further, the Potency result in assay [3], in [4], in assay [5], in assay [6], in assay [8] and in assay [9] was “inactive” throughout. For the same compound, the Potency entry in assay [10], in assay [11], in assay [19], in assay [12], in assay [13] and in assay [14] was “inactive” throughout. Besides, the Potency entry in assay [20], in [15] and in [16] was “inactive” each time. Further, the call in [7] was inactive. The activation in assay [17] is 1.17%. In addition, the max response in [18] was 9.91%.
As to `O=C(O)/C=C/c1ccc(/C=C/C(=O)O)cc1`, the Potency in [1] and in [2] was more than 92 µM in each case. In addition, the Potency entry in assay [3], in [4], in assay [5], in assay [6], in assay [8] and in [9] was “inactive” each time. The Potency entry in assay [10], in assay [11], in assay [19], in assay [12], in assay [13] and in assay [14] was “inactive” in each case. The Potency result in assay [20], in assay [15] and in assay [16] was “inactive” in each case. The result in assay [7] was inactive. Also, the activation in assay [17] was 0.407%. Moreover, the max response in assay [18] was 0.0892%.
